Coupling enz: counter-screen for Giardia aldolase inhibitors: coupling enzyme system; coupling enzyme system counterscreen, AmpLite Red fluorescence; activity change, negative = inhibition, % at 58.2 µM, hits read low; actives 0.67% (n = 290,000); AID 2472; in the data active means activity change below about -30%
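Fluorescence at 525 nm excitation and 598 nm emission measured inhibition of the coupled detection system without aldolase. Compounds (at 57.5 uM final) were preincubated 10 min at room temperature with coupling enzyme reagent before a 20 min substrate/AmpLite Red step.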
NPSR antagonist: blocks cAMP signaling of the human neuropeptide S receptor. actives 1% (n = 220,000). CHO-NPSR cells, cAMP TR-FRET, antagonist mode. Potency, µM (titrated, usually from 38.3 µM), usual class: inhibitors. Q6W5P4. AID 1461; active means well fitted curve in the direction sought with a large enough effect; inconclusive means small, poorly fitted or top-dose-only effect, or another doubt; inactive means no such curve, though single readings can be large; an effect the other way counts as inactive or inconclusive; further: nearly all actives have a fitted effect of over 50% in size
Target sequence (Q6W5P4 whole entry, looked up): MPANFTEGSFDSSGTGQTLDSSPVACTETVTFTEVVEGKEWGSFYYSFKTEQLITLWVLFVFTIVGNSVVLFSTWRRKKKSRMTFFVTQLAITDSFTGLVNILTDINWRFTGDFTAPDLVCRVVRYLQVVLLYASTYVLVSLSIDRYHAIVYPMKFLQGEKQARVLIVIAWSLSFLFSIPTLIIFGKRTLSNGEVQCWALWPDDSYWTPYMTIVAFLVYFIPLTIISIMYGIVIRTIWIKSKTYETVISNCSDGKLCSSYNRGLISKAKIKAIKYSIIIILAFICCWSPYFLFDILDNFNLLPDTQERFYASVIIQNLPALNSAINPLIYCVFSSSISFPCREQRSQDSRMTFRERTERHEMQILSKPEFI
ALDH1A1 block: blocks purified human ALDH1A1 activity. P00352. Purified ALDH1A1, NADH fluorescence, propionaldehyde substrate. Potency, µM (series often up to 75.3 µM), hits mostly inhibitors. actives 7.3% (n = 220,000). AID 1030
GoLoco inh red: inhibitors of human Gai1-RGS12 GoLoco interaction (red fluorophore) | Gai1:RGS12 GoLoco peptide FP, rhodamine, 10 min | Potency, µM (highest dose often 61.6 µM), usual class: inhibitors | actives 0.44% (n = 230,000) | AID 880; active means well fitted inhibition curve with a large enough effect, not every such curve was filed as active; inactive means no such curve, though single readings can be large or run the other way; further: nearly all actives have a fitted effect of over 30% in size
Sfp PPTase inh: inhibitors of Bacillus subtilis Sfp phosphopantetheinyl transferase. Q9F4F7. Biochemical Sfp PPTase activity, qHTS. Potency, µM, usual class: inhibitors. actives 3.5% (n = 310,000). AID 1490; active means well fitted curve in the direction sought with a large enough effect; inconclusive means small, poorly fitted or top-dose-only effect, or another doubt; inactive means no such curve, though single readings can be large; an effect the other way counts as inactive or inconclusive;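 further: the enzyme is Sfp with the accession as filed and its product quenches rhodamine fluorescence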
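Step 1, compound plus 15 nM Sfp-PPTase, 15 min, room temperature. Step 2, add rhodamine-CoA (5 uM) and BHQ-2-YbbR (12.5 uM). Step 3, read 525/598 nm fluorescence at 0 and 30 min.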
KDM4E inh: inhibitors of human JMJD2E histone demethylase | B2RXH2 | JMJD2E catalytic domain, FDH-coupled NADH fluorescence (FDH is formaldehyde dehydrogenase) | AID 2147 | Potency, µM (titrated, usually from 57.1 µM), usual class: inhibitors | actives 1.6% (n = 230,000); further: nearly all actives have a fitted effect of over 50% in size
Target sequence (B2RXH2 1-337 limits assumed): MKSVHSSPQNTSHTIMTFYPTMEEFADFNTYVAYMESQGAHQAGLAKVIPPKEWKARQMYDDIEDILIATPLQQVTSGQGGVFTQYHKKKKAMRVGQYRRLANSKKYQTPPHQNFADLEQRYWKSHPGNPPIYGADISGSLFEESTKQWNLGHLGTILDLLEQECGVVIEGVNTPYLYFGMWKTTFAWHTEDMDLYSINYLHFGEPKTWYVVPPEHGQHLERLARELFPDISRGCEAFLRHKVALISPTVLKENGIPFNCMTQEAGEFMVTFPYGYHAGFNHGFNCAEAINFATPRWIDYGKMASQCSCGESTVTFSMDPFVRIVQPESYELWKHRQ
Numbers stand for hits; n = inactive; u = inconclusive; x = not tested or not shown; [ ] = dose if it differs, or a comment. Sampled rows, rich in hits. Any-hit rate of the full collection: about 8.5%. Unless noted, the call rests on the fitted dose curve; in most records, active means well fitted inhibition curve with a large enough effect (not every such curve was filed as active); inconclusive means small, poorly fitted or top-dose-only effect, or another doubt; inactive means no such curve, though single readings can be large or run the other way.

SMILES | Coupling enz | NPSR antagonist | ALDH1A1 block | GoLoco inh red | Sfp PPTase inh | KDM4E inh
O=C(c1ccncc1)N1CCC[C@@]2(CCN(Cc3nccs3)C2)C1 | n | x | n | n | n | x
O=Cc1cn(Cc2ccccc2[N+](=O)[O-])c2ccccc12 | n | n | 1.3µM | n | n | n
CCOc1ccccc1N1C(=O)NC(=O)/C(=C/c2ccc3c4c(cccc24)CC3)C1=O | n | n | u | n | 56µM | u
CCC(=O)N1N=C(c2c(O)n(CCc3ccccc3)c(=O)[nH]c2=O)CC1c1ccc(OC)c(OC)c1 (stereo unspecified) | n | n | x | n | n | 20µM
c1ccc2cc3c(cc2c1)-c1cccc2cccc-3c12 | x | x | u | n | x | x
CC(C)(C)C(=O)C1C(=O)c2ccccc2C1=O | x | x | 16µM | 10µM | x | x
O=C(O)/C=C\C(=O)Nc1ccc(Oc2ccc(Br)cc2)cc1 | n | n | 1.4µM | n | n | n
Oc1c(Cl)c(Cl)cc(Cl)c1Cl | x | x | n | n | x | x
C=CCOC(=O)COc1cc(C)cc2oc(=O)c3c(c12)CCC3 | n | u | u | n | n | u
Oc1ccc2c3c1OC1C(O)CC[C@@]4(O)[C@@H](C2)N(CC2CCC2)CC[C@]314 (stereo partly specified) | n | n | x | n | n | n
Cc1cccc(N2C(=O)NC(=O)/C(=C/c3cc4c(cc3[N+](=O)[O-])OCO4)C2=O)c1 | n | n | n | n | 35µM | n
CCN1C(=O)C(=C2C=C(C)OC(C)=C2)C(=O)N(CC)C1=S | n | n | n | n | n | n
CCCCOC(=O)COc1cc(C)cc2oc(=O)c3c(c12)CCC3 | n | n[7.67 µM] | 10µM | n | n | u
c1cncc(CNc2cc(-c3ccc4c(c3)OCO4)ncn2)c1 | n | x | u | n | u | u
FC(F)(F)c1ccc2c(c1)N(CCCN1CCN(CCCl)CC1)c1ccccc1S2 | n | 7.9µM | n | n | 50µM | u
CCN(CC)CCCCN1c2ccccc2Oc2ccc(Cl)cc21 | n | x | x | x | n | x
Cc1cc(OCC(=O)OC(C)(C)C)c2c3c(c(=O)oc2c1)CCC3 | n | n | u | n | n | 4.5µM
O=C1NC(=O)C(=Cc2cc3c(cc2[N+](=O)[O-])OCO3)C(=O)N1 | n | n | 16µM | n | n | u
C=CCN1CC[C@@]23c4c5ccc(O)c4O[C@H]2/C(=N\N=C2/CC[C@@]4(O)[C@H]6Cc7ccc(O)c8c7[C@@]4(CCN6CC=C)[C@@H]2O8)CC[C@]3(O)[C@@H]1C5 | n | x | n | n | n | n
CCC1CN2CCC1CC2C(O)c1ccnc2ccccc12 (stereo unspecified) | n | x | n | n | n | n
N=C(N)c1c(O)n(C2CCCCC2)c(=O)n(C2CCCCC2)c1=O | n | 10µM | n | n | n | n
C[C@]1(C(=O)O)CCC[C@]2(C)c3cc(O)ccc3CC[C@@H]12 | n | x | n | n | n | n
COc1cc(OC)cc(C(=O)N2CCC(N3CCN(c4ccccc4)CC3)CC2)c1 | n | n | u | n | 45µM | u
CCCN1CCC[C@@H]2Cc3n[nH]cc3C[C@H]21 | x | n | n | n | x | n
C=C(C)C1CCC(C)=CC1c1c(O)cc(O)cc1CCCCC (stereo unspecified) | n | x | n | n | n | x
SMILES | Coupling enz | NPSR antagonist | ALDH1A1 block | GoLoco inh red | Sfp PPTase inh | KDM4E inh
C[C@]12CC[C@@H](O)C[C@@H]1CC[C@@H]1[C@@H]2CC[C@]2(C)C=CC[C@@H]12 | x | x | u | n | n | x
C=CCN1C[C@H](C)N([C@H](c2ccc(C(=O)N(CC)CC)cc2)c2cccc(O)c2)C[C@H]1C | n | x | n | n | n | n
Cc1cc(OC(=O)c2ccco2)c2c3c(c(=O)oc2c1)CCC3 | n | n | 10µM | x | n | u
CC(=O)OC1C[C@@]2(C)C(c3ccoc3)C[C@H]3O[C@@]32[C@@]2(C)C(=O)C(O)=C3C(C)(C)C(=O)C=C[C@]3(C)C12 (stereo partly specified) | n | x | n | n | n | n
CCCC(C)C1(CC)C(=O)NC(=S)NC1=O (stereo unspecified) | n | x | n | n | n | x
CN1CCc2cc3c(c4c2C1Cc1ccccc1-4)OCO3 (stereo unspecified) | -35 | x | x | x | n | x
COc1cccc(N2C(=O)NC(=O)/C(=C/c3ccc4c5c(cccc35)CC4)C2=O)c1 | n | n | u | n | 56µM | n
CC(C)=CCCC1(C)C=Cc2c(O)c3c(c(CC=C(C)C)c2O1)OC12C(CC4CC1C(C)(C)OC2(C/C=C(/C)C(=O)O)C4O)C3=O (stereo unspecified) | n | x | u | n | n | u
CCN(CC)C(=O)c1ccc2c(c1)C1C(Cl)C(Sc3ccccc3[N+](=O)[O-])CC1C(C(=O)O)N2 (stereo unspecified) | n | u | 25µM | n | 45µM | u
COc1ccc(C(=O)Nc2sc3c(c2C(=O)O)CC(C)(C)OC3)cc1 | n | n | 20µM | n | n | n
O=Cc1cn(Cc2ccc(F)cc2)c2ccccc12 | n | n | 0.13µM | n | n | n
CCC(/C=C/C(C)C1CCC2C3CC=C4CC(O)CC[C@@]4(C)C3CC[C@@]12C)C(C)C (stereo partly specified) | n | x | n | n | n | n
Cc1cc(OC(=O)CCNC(=O)OC(C)(C)C)c2c3c(c(=O)oc2c1)CCC3 | n | u | 1.8µM | n | n | n
O=C(O)c1ccc2c(c1)C1C(Cl)C(Sc3ccccc3[N+](=O)[O-])CC1C(c1cccc([N+](=O)[O-])c1)N2 (stereo unspecified) | n | n | u | n | u | n
COc1cccc(-n2c(CNC(=O)OC(C)(C)C)n[nH]c2=S)c1 | n | n | n | x | 50µM | n
O=Cc1cn(Cc2ccc([N+](=O)[O-])cc2)c2ccccc12 | n | n | 2.2µM | n | u | n
Cc1cc(OCc2ccc([N+](=O)[O-])cc2)c2c3c(c(=O)oc2c1)CCCC3 | n | n | 28µM | n | n | n
Cc1cc(OCc2nn[nH]n2)c2c3c(c(=O)oc2c1)CCCC3 | n | n | u | x | n | u
COc1ccc(CCn2c(O)c(C=NCCN3CCCCC3)c(=O)[nH]c2=O)cc1OC | n | n | n | n | n | n
CCC1CN2CCC1CC2C(O)c1ccnc2ccc(OC)cc12 (stereo unspecified) | n | x | u | n | n | u
Clc1ccc(C2CC3CCC2N3)cn1 (stereo unspecified) | n | x | n | n | n | x
Nc1c(Br)cc([N+](=O)[O-])cc1[N+](=O)[O-] | x | x | 25µM | n | x | x
O=C1CC2OCC=C3CN4CCC56c7ccccc7N1C5[C@H]2[C@H]3C[C@H]46 (stereo partly specified) (tested in a mixture with another compound) | x | x | x | x | n | x
O=CC(Br)P(=O)(N1CCOCC1)N1CCOCC1 (stereo unspecified) | n | n | x | n | 25µM | n
CCN(CC)C(=O)c1ccc2c(c1)C1C=CCC1C(C(=O)O)N2 (stereo unspecified) | n | x | x | x | 11µM | x
O=C(O)c1cccc2c1NC(c1cccc([N+](=O)[O-])c1)C1CC(Sc3ccccc3[N+](=O)[O-])C(Cl)C21 (stereo unspecified) | n | 10µM | 3.5µM | n | 40µM | u
